A selection: hits, their analogues and other compounds. The true share with any hit is near 0.5%.
TRPML1 blocker: qHTS for Inhibitors of the Human Mucolipin Transient Receptor Potential 1 (TRPML1) | Mucolipin-1 (Homo sapiens), Q9GZU1 | TRPML1-inducible cells, Ca2+ dye fluorescence, FDSS; active compounds read low; inhibition of EC80 agonist-evoked calcium signal | activity change, negative = inhibition, % (no concentration beside the values) | 390,000 compounds, 0.02% hits | AID 624415, 2012; in the data active = activity change below about -50%; inconclusive = between about -30% and that limit;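 note: stimulus is agonist 54-4 at its EC80 concentration; % is set by controls: 0 for no effect and ±100 for the full control effect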
Target sequence (Q9GZU1 whole entry, looked up): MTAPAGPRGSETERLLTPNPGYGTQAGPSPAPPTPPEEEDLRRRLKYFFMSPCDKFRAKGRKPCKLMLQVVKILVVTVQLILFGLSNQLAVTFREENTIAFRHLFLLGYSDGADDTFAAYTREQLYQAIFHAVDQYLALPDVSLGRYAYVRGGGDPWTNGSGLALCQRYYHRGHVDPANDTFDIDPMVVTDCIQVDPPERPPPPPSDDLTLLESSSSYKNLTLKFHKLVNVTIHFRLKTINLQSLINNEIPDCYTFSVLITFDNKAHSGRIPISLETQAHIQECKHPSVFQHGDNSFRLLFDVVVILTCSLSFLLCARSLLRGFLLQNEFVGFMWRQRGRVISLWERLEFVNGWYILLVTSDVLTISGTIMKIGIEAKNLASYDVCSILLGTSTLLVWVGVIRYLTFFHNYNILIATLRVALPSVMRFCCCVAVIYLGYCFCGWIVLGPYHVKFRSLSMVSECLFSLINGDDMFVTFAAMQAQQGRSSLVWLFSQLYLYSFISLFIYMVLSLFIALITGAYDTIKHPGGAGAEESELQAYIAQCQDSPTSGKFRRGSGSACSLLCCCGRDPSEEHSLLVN
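TRPML1-DL cells, Tet-induced overnight (~16 h, 37 °C) at 1,500 cells/well, were loaded with Ca8 no-wash dye plus quencher for 45-90 min at room temperature. Compounds were pinned during FDSS kinetic reading; agonist 54-4 at EC80 (4 uM final) then added.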
TRPV1 agonist: HTS Assay for Compounds that Act as Agonists of the Vanilloid Receptor 1; Transient receptor potential cation channel subfamily V member 1 (Homo sapiens), Q8NER1; TRPV1-expressing cells, Fluo-8 calcium influx, agonist mode; activation, % at 8.33 µM; 320,000 compounds, 0.19% hits; AID 540275, 2011; in the data active = activation above about 80%; inconclusive = between about 30% and that limit; note: 0% is about no effect
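Fluo-8 calcium influx in TRPV1-expressing cells, kinetic read (ex 480/em 520 nm). Compound added and read 3 min for agonist activity, followed by capsaicin at EC20 final and 2 min further read for enhancement.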
A-T KAP1 phos: qHTS Assay for Identifying a Potential Treatment of Ataxia-Telangiectasia; F2112 A-T fibroblasts, KAP-1 phosphorylation AlphaLISA; neocarzinostatin DNA damage 30 min before lysis; Potency, µM (series often up to 57.5 µM), without a hit: top-dose activation, usual class: activators; 320,000 compounds, 0.19% hits; AID 485349, 2010; note: potency is the fitted concentration of half-maximal effect; % of control where 0% means no effect; nearly all actives have a fitted effect of over 45% in size
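ATM-like activity read as KAP-1 phosphorylation via AlphaLISA donor/acceptor antibody pairs after lysis and 6 hr at 25C. Cells were ATM-null patient fibroblasts (F2112, hTERT), dosed 60 min, then exposed to the DSB inducer NCS for 30 min.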
TRPV1 potentiator: HTS Assay for Compounds that Act as Potentiators of the Vanilloid Receptor 1; Transient receptor potential cation channel subfamily V member 1 (Homo sapiens), Q8NER1; TRPV1-expressing cells, Fluo-8 calcium influx, capsaicin EC20 potentiation; potentiation, % at 8.33 µM; 320,000 compounds, 0.02% hits; AID 540277, 2011; in the data active = potentiation above about 80%; inconclusive = between about 30% and that limit; note: 0% is about no effect
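Cells expressing TRPV1 were dye-loaded with Fluo-8 and read kinetically: 10 s baseline, 3 min after compound (agonist portion), then 2 min after EC20 capsaicin (allosteric enhancer portion). Calcium-bound dye fluorescence at 480/520 nm.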
TRPML1 ag: qHTS for Agonists of the Human Mucolipin Transient Receptor Potential 1 (TRPML1); 410,000 compounds, 0.12% hits; TRPML1-expressing cells, Ca2+ dye fluorescence, FDSS; Mucolipin-1 (Homo sapiens), Q9GZU1; activation, % (concentration not given with the values); in the data active = activation above about 50%; inconclusive = mostly about 30% to 49%; note: 0% is about no effect
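Tet-induced TRPML1-DL cells, 1,500 per well, cultured overnight, were loaded with a no-wash Ca2+ dye for 45–90 min. Calcium fluorescence was recorded on the FDSS for 110 s after compound addition, before the EC80 agonist (4 uM 54-4) was added.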
RGS4 inh: Inhibitors of Regulator of G Protein Signaling (RGS) 4: qHTS | 390,000 compounds, 0.039% hits | Potency, µM (top dose mostly 114 µM), for inactives: at the top dose activity change, negative = inhibition, hits mostly inhibitors | Transcreener GDP fluorescence polarization, RGS4-accelerated GTP hydrolysis | Regulator of G-protein signaling 4 (Homo sapiens), P49798 | AID 504845, 2011; note: potency is the fitted concentration of half-maximal effect; % is set by controls: 0 for no effect and ±100 for the full control effect; nearly all actives have a fitted effect of over 75% in size
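MLSMR compounds (23 nl, pin-transferred) preincubated 10 min at room temperature with a 500nM (2x) first reagent, then RGS4 at 900nM (2x) plus Transcreener GDP mix added; fluorescence polarization (620/688 nm) read before and after 90 min at 30 °C.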
An asterisk follows results filed as active; [ ] = dose if it differs, or a comment. Unless noted, calls come from the whole dose curve; as a rule, active = well fitted curve in the direction sought with a large enough effect; inconclusive = small, poorly fitted or top-dose-only effect, or another doubt; inactive = no such curve, though single readings can be large; an effect the other way counts as inactive or inconclusive.

Cc1ccc(S(=O)(=O)C(CNC(=O)C(=O)NCc2ccc(Cl)cc2)c2ccco2)cc1 (stereo unspecified) was read as TRPML1 blocker 23, TRPML1 ag 0 and RGS4 inh 30%.
O=C(Nc1ccccc1)c1csc(-c2ccccc2)n1 was read as TRPML1 blocker 5, TRPV1 agonist 85*, A-T KAP1 phos 16%, TRPV1 potentiator 23, TRPML1 ag 3 and RGS4 inh -40%.
CC(C)(C)C(=O)NC(=S)NNC(=O)c1ccc(Cl)cc1Cl was read as TRPML1 blocker 19, TRPV1 agonist inconclusive, A-T KAP1 phos -2%, TRPV1 potentiator -12, TRPML1 ag 66* and RGS4 inh -11%.
For CN(C)c1ccc(C=Cc2ccnc3ccccc23)cc1N the results were TRPML1 ag 0.
Cc1cccc(CN2CCC(C(=O)Nc3cccc(-c4cccc(F)c4)c3)CC2)n1 was read as TRPML1 blocker -2, TRPV1 agonist 16, A-T KAP1 phos 0%, TRPV1 potentiator -16, TRPML1 ag 0 and RGS4 inh -16%.
CSCC[C@@H](CO)NC(=O)c1ccc2nc(C3CCCCC3)oc2c1 was read as TRPML1 blocker -7, TRPV1 agonist 3, A-T KAP1 phos 0%, TRPV1 potentiator 0, TRPML1 ag 0 and RGS4 inh 13%.
`COc1ccc(OC)c(NC(=O)C(Sc2ccccc2)c2ccccc2)c1` (stereo unspecified) gave TRPML1 blocker -52*, TRPV1 agonist -1, A-T KAP1 phos 11%, TRPV1 potentiator -6, TRPML1 ag 3 and RGS4 inh 18%.
O=Cc1ccc2noc(-c3ccc(Cl)cc3)c2c1 was read as TRPML1 blocker 26, TRPV1 agonist 3, A-T KAP1 phos -5%, TRPV1 potentiator -5, TRPML1 ag 1 and RGS4 inh -12%.
`CC(O)CN(CC(C)O)c1ccc2c(c1)Cc1cc([N+](=O)[O-])ccc1-2` (stereo unspecified) gave TRPML1 blocker 6, TRPML1 ag 83* and RGS4 inh -40%.
Screening Cc1nc2sccn2c(=O)c1Cl returned TRPML1 blocker 13, TRPV1 agonist 0, A-T KAP1 phos -1%, TRPV1 potentiator 0, TRPML1 ag 0 and RGS4 inh -23%.
For COc1ccc(CN2CCCC(CO)(Cc3ccc(F)cc3)C2)c(OC)c1OC (stereo unspecified) the results were TRPML1 blocker 0, TRPV1 agonist 5, A-T KAP1 phos 3%, TRPV1 potentiator -13, TRPML1 ag 1 and RGS4 inh 20%.
`CCOC(=O)c1[nH]c(C)c(C(=O)NCc2ccc(C)cc2)c1C` gave TRPML1 blocker 6, TRPV1 agonist 19, A-T KAP1 phos 7%, TRPV1 potentiator 7, TRPML1 ag 0 and RGS4 inh -5%.
For Cc1cc(=O)n(-c2ccc(Cl)cc2)c(=O)[nH]1 the results were TRPML1 blocker 3, TRPV1 agonist -1, A-T KAP1 phos 0%, TRPV1 potentiator 22, TRPML1 ag 0 and RGS4 inh 7%.
For O=C(CN1C(=O)NC2(CCCC2)C1=O)Nc1cc(Cl)ccc1N1CCCC1 the results were TRPML1 blocker -7, TRPV1 agonist 6, A-T KAP1 phos 6%, TRPV1 potentiator -3, TRPML1 ag 0 and RGS4 inh -12%.
Cc1cccc(C)c1NC(=O)c1ccc(-c2ccc(Cl)cc2Cl)o1 was read as TRPML1 blocker 64, TRPV1 agonist -2, A-T KAP1 phos -4%, TRPV1 potentiator 5, TRPML1 ag 3 and RGS4 inh 13%.
CCOc1ccc(CCN2CN(C3CCCCC3)CNC2=S)cc1OCC was read as TRPML1 blocker -11, TRPV1 agonist 6, A-T KAP1 phos -9%, TRPV1 potentiator 0, TRPML1 ag 0 and RGS4 inh -9%.
Screening Cc1nc(SCC(=O)Nc2cc(C(N)=O)cc(C(N)=O)c2)c2c(C)c(C)sc2n1 returned TRPML1 blocker -1, TRPV1 agonist 0, A-T KAP1 phos 35µM*, TRPV1 potentiator 10, TRPML1 ag 0 and RGS4 inh -17%[56.9 µM].
Screening Nc1c(C(O)(C(F)(F)F)C(F)(F)F)ccc2ccccc12 returned TRPML1 blocker -9, TRPV1 agonist -2, A-T KAP1 phos 28µM*, TRPV1 potentiator -10, TRPML1 ag 2 and RGS4 inh 7%.
Screening Cc1c(OCC(=O)N2CCC(C(N)=O)CC2)ccc2c1oc(=O)c1ccccc12 returned TRPV1 agonist 91*, A-T KAP1 phos 4%, TRPV1 potentiator 7 and RGS4 inh -7%.
`C/C=C\C=C/C(=O)Nc1cccc(C2=NOC3(C2)C[C@@H](C(N)=O)N(C(=O)COc2ccc(Cl)cc2)C3)c1` (stereo partly specified) gave TRPML1 blocker -24, TRPV1 agonist 2, A-T KAP1 phos 3.2µM*, TRPV1 potentiator -18, TRPML1 ag 0 and RGS4 inh inconclusive.
For CC(C)c1ccc(NC(=O)CSC(C)c2nc3ccccc3c(=O)[nH]2)cc1 (stereo unspecified) the results were TRPML1 blocker -1, TRPV1 agonist 22, A-T KAP1 phos 4µM*, TRPV1 potentiator -9, TRPML1 ag 0 and RGS4 inh -16%.
For O=C(Nc1ccc(F)cc1)N(CCCN1CCOCC1)Cc1cc2cc3c(cc2[nH]c1=O)OCO3 the results were TRPML1 blocker 8, TRPV1 agonist 3, A-T KAP1 phos -1%, TRPV1 potentiator 3, TRPML1 ag -1 and RGS4 inh -18%.
For CCOc1ncccc1C(=O)OCC(=O)NCc1ccc(C(=O)OC)cc1 the results were TRPML1 blocker -18, A-T KAP1 phos 6%, TRPML1 ag 1 and RGS4 inh 1%.
For O=C(/C(=C\c1ccccc1)c1nc2ccccc2[nH]1)c1ccc(Cl)cc1 the results were TRPML1 blocker -4, TRPV1 agonist 16, A-T KAP1 phos 8%, TRPV1 potentiator 6, TRPML1 ag 1 and RGS4 inh -32%.
Screening CCCc1cc(C(=O)Nc2ccccc2SC)no1 returned TRPML1 blocker -3, TRPV1 agonist -1, A-T KAP1 phos 40µM*, TRPV1 potentiator 20, TRPML1 ag 2 and RGS4 inh -15%.
`CCn1c(=N)n(CC(=O)c2ccc(OC)cc2)c2ccccc21` gave TRPML1 blocker 26, TRPV1 agonist -1, A-T KAP1 phos 0%, TRPV1 potentiator 2, TRPML1 ag 0 and RGS4 inh -15%.
